Experimental data published in PubChem BioAssay AID1159580 (chemical genetic matrix, 2015).
Screen size: about 5,500 compounds; about 2,000 (36%) were called active. About 18% were inconclusive and are not listed. Rule as the data show it: active = normalized growth mostly below about 0.91 (no sharp cut-off); inconclusive = no clear call, values can overlap the other calls; inactive = mostly above about 0.92. This is one part of the list.

Assay: chemical genetic growth profiling, strain panel (AID 1159580);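 also: tested at 20 µM; growth read once vehicle control cultures reached saturation at 30 °C; 1 = growth at the plate median or of vehicle wells; lower values mean less growth of the strain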
Conditions: growth OD

Measured: normalized growth

COP(=S)(OC)SCn1nnc2ccccc2c1=O
inactive: S. cerevisiae deletion strains, locus YJR075W, strain HOC1, stronger effect = lower value 0.975 | S. cerevisiae deletion strains, locus YKL068W, stronger effect = lower value 0.995 | S. cerevisiae deletion strains, locus YKL085W, strain MDH1 (second series), stronger effect = lower value 0.985 | S. cerevisiae deletion strains, locus YKL085W, strain MDH1, stronger effect = lower value 0.985 | S. cerevisiae deletion strains, locus YKL160W, strain elf1, stronger effect = lower value 0.989 | S. cerevisiae deletion strains, locus YKL190W, strain CNB1, stronger effect = lower value 0.976 | S. cerevisiae deletion strains, locus YKR001C, strain vps1, stronger effect = lower value 0.969 | S. cerevisiae deletion strains, locus YKR026C, strain gcn3, stronger effect = lower value 1.01 | S. cerevisiae deletion strains, locus YKR091W, strain srl3, stronger effect = lower value 1.01 | S. cerevisiae deletion strains, locus YLL001W, strain dnm1, stronger effect = lower value 1.01 | S. cerevisiae deletion strains, locus YLL026W, stronger effect = lower value 0.999 | S. cerevisiae deletion strains, locus YLL041C, strain sdh2, stronger effect = lower value 1 | S. cerevisiae deletion strains, locus YLR027C, strain aat2, stronger effect = lower value 0.996 | S. cerevisiae deletion strains, locus YLR039C, strain RIC1, stronger effect = lower value 0.974 | S. cerevisiae deletion strains, locus YLR058C, strain SHM2, stronger effect = lower value 0.971 | S. cerevisiae deletion strains, locus YLR102C, strain apc9, stronger effect = lower value 0.98 | S. cerevisiae deletion strains, locus YLR113W, strain HOG1, stronger effect = lower value 1.01 | S. cerevisiae deletion strains, locus YLR221C, strain rsa3, stronger effect = lower value 0.971 | S. cerevisiae deletion strains, locus YLR258W, strain gsy2, stronger effect = lower value 1 | S. cerevisiae deletion strains, locus YLR262C, strain YPT6 (second series), stronger effect = lower value 0.96 | S. cerevisiae deletion strains, locus YLR262C, strain YPT6, stronger effect = lower value 0.941 | S. cerevisiae deletion strains, locus YLR268W, strain sec22, stronger effect = lower value 0.963 | S. cerevisiae deletion strains, locus YLR320W, strain mms22, stronger effect = lower value 1 | S. cerevisiae deletion strains, locus YLR330W, strain CHS5, stronger effect = lower value 0.981 | S. cerevisiae deletion strains, locus YLR342W, strain FKS1 (second series), stronger effect = lower value 0.921 | S. cerevisiae deletion strains, locus YLR342W, strain FKS1, stronger effect = lower value 0.986 | S. cerevisiae deletion strains, locus YLR357W, strain rsc2, stronger effect = lower value 0.885 | S. cerevisiae deletion strains, locus YLR370C, strain arc18, stronger effect = lower value 1.02 | S. cerevisiae deletion strains, locus YLR371W, strain rom2, stronger effect = lower value 0.98 | S. cerevisiae deletion strains, locus YLR384C, strain iki3, stronger effect = lower value 0.993 | S. cerevisiae deletion strains, locus YLR418C, strain cdc73, stronger effect = lower value 0.985 | S. cerevisiae deletion strains, locus YML016C, strain PPZ1, stronger effect = lower value 0.981 | S. cerevisiae deletion strains, locus YML032C, strain rad52, stronger effect = lower value 0.977 | S. cerevisiae deletion strains, locus YML120C, strain ndi1, stronger effect = lower value 1.01 | S. cerevisiae deletion strains, locus YML124C, strain tub3, stronger effect = lower value 0.999 | S. cerevisiae deletion strains, locus YMR058W, strain fet3, stronger effect = lower value 0.974 | S. cerevisiae deletion strains, locus YMR078C, strain ctf18, stronger effect = lower value 0.981 | S. cerevisiae deletion strains, locus YMR125W, strain sto1, stronger effect = lower value 1.01 | S. cerevisiae deletion strains, locus YMR129W, stronger effect = lower value 1.01 | S. cerevisiae deletion strains, locus YMR205C, strain PFK2, stronger effect = lower value 1.03 | S. cerevisiae deletion strains, locus YMR223W, strain ubp8, stronger effect = lower value 0.962 | S. cerevisiae deletion strains, locus YMR231W, strain pep5, stronger effect = lower value 0.969 | S. cerevisiae deletion strains, locus YMR263W, strain SAP30, stronger effect = lower value 0.95 | S. cerevisiae deletion strains, locus YMR307W, strain GAS1, stronger effect = lower value 0.993 | S. cerevisiae deletion strains, locus YNL067W, strain RPL9B, stronger effect = lower value 0.941 | S. cerevisiae deletion strains, locus YNL071W, strain lat1, stronger effect = lower value 0.98 | S. cerevisiae deletion strains, locus YNL128W, strain TEP1, stronger effect = lower value 0.954 | S. cerevisiae deletion strains, locus YNL153C, strain GIM3, stronger effect = lower value 0.974 | S. cerevisiae deletion strains, locus YNL183C, strain NPR1, stronger effect = lower value 0.891 | S. cerevisiae deletion strains, locus YNL209W, strain ssb2, stronger effect = lower value 1.01 | S. cerevisiae deletion strains, locus YNL233W, strain BNI4, stronger effect = lower value 0.975 | S. cerevisiae deletion strains, locus YNL248C, strain rpa49, stronger effect = lower value 0.951 | S. cerevisiae deletion strains, locus YNL250W, strain rad50, stronger effect = lower value 0.978 | S. cerevisiae deletion strains, locus YNL271C, strain bni1, stronger effect = lower value 0.977 | S. cerevisiae deletion strains, locus YNL298W, strain CLA4, stronger effect = lower value 0.959 | S. cerevisiae deletion strains, locus YNL307C, strain MCK1, stronger effect = lower value 0.995 | S. cerevisiae deletion strains, locus YNL322C, strain KRE1 (second series), stronger effect = lower value 1 | S. cerevisiae deletion strains, locus YNL322C, strain KRE1, stronger effect = lower value 0.979 | S. cerevisiae deletion strains, locus YNR049C, strain mso1, stronger effect = lower value 1.01 | S. cerevisiae deletion strains, locus YNR052C, strain pop2, stronger effect = lower value 0.99 | S. cerevisiae deletion strains, locus YOL006C, strain TOP1, stronger effect = lower value 0.829 | S. cerevisiae deletion strains, locus YOL012C, strain htz1 1.5 | S. cerevisiae deletion strains, locus YOL147C, strain pex11, stronger effect = lower value 0.99 | S. cerevisiae deletion strains, locus YOR001W, strain rrp6, stronger effect = lower value 0.973 | S. cerevisiae deletion strains, locus YOR061W, strain CKA2, stronger effect = lower value 0.955 | S. cerevisiae deletion strains, locus YOR069W, strain VPS5, stronger effect = lower value 0.992 | S. cerevisiae deletion strains, locus YOR070C, strain gyp1, stronger effect = lower value 0.986 | S. cerevisiae deletion strains, locus YOR080W, strain dia2, stronger effect = lower value 0.998 | S. cerevisiae deletion strains, locus YOR083W, strain WHI5, stronger effect = lower value 0.976 | S. cerevisiae deletion strains, locus YOR106W, strain vam3, stronger effect = lower value 0.918 | S. cerevisiae deletion strains, locus YOR136W, strain idh2, stronger effect = lower value 1.01 | S. cerevisiae deletion strains, locus YOR144C, strain elg1, stronger effect = lower value 0.988 | S. cerevisiae deletion strains, locus YOR184W, strain ser1, stronger effect = lower value 0.951 | S. cerevisiae deletion strains, locus YOR231W, strain MKK1, stronger effect = lower value 0.985 | S. cerevisiae deletion strains, locus YOR265W, strain rbl2, stronger effect = lower value 1 | S. cerevisiae deletion strains, locus YOR270C, strain vph1, stronger effect = lower value 0.858 | S. cerevisiae deletion strains, locus YOR290C, strain snf2, stronger effect = lower value 0.976 | S. cerevisiae deletion strains, locus YOR316C, strain cot1, stronger effect = lower value 0.971 | S. cerevisiae deletion strains, locus YPL051W, strain arl3, stronger effect = lower value 0.973 | S. cerevisiae deletion strains, locus YPL055C, strain LGE1, stronger effect = lower value 0.951 | S. cerevisiae deletion strains, locus YPL078C, strain atp4, stronger effect = lower value 0.992 | S. cerevisiae deletion strains, locus YPL106C, strain sse1, stronger effect = lower value 1.02 | S. cerevisiae deletion strains, locus YPL240C, strain hsp82, stronger effect = lower value 1.01 | S. cerevisiae deletion strains, locus YPL241C, strain CIN2, stronger effect = lower value 0.978 | S. cerevisiae deletion strains, locus YPL256C, strain CLN2, stronger effect = lower value 1 | S. cerevisiae deletion strains, locus YPR119W, strain clb2, stronger effect = lower value 0.994 | S. cerevisiae deletion strains, locus YPR141C, strain kar3, stronger effect = lower value 0.969 | S. cerevisiae deletion strains, locus YPR163C, strain tif3, stronger effect = lower value 0.99 | S. cerevisiae deletion strains, locus YPR167C, strain met16, stronger effect = lower value 0.981 | S. cerevisiae deletion strains, strain wtn01, stronger effect = lower value 0.981 | S. cerevisiae strains, strain wild type, stronger effect = lower value 0.977
active: S. cerevisiae deletion strains, locus YKL009W, strain mrt4, stronger effect = lower value 0.866
